Structures are written as SMILES. ± gives the standard deviation of the averaged measurements.

Data on 15 compounds can be found in the supplement of paper PMC6522484.

Experiment [1] concerns DLD1. In words: cell viability (CellTiter-Glo) relative to plate median (fraction of plate median); higher = more viable cells. Particulars: 5 µM; treatment time 24 h; reporter: 7TFP. The method, boiled down:
(§1)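 Colorectal cancer cells stably transduced with lentiviral TCF/Wnt firefly luciferase reporters were seeded in 384-well plates and dosed 24 h later with library compounds at a final 5 µM for 24 h. Firefly luciferase or CellTiterGlo luminescence was then read on a Tecan F500 from parallel plates. Signals were normalised per well to the plate median without log transformation, additively in webcellHTS2, and averaged over two independent replicates.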

Experiment [2] has as its system HCT116. Described as above. The conditions noted are these: 5 µM; treatment time 24 h; reporter: TCF4/Wnt. The method in brief: as §1
The subject of experiment [3] is SW480. The description is as above. Particulars: 5 µM; treatment time 24 h; reporter: 7TFP. The method, boiled down:
as §1

The test system of experiment [4] is DLD1. In words: TCF/Wnt firefly luciferase reporter signal relative to plate median (fraction of plate median); higher = higher Wnt reporter signal. The conditions noted are these: 5 µM; treatment time 24 h; reporter: 7TFP. The method in brief:
as §1

For experiment [5], the system named is SW480. The description is as above. The conditions noted are these: 5 µM; treatment time 24 h; reporter: 7TFP. The method, boiled down:
as §1

In the case of `C/C=C/CCC(=O)c1c(C)c(O)c(O)c(C)c1O` [Sohirnone C], the cell viability in experiment [1] was found to be 1.11 ± 0.05; in experiment [2], 0.995 ± 0.035; in experiment [3], 1.05 ± 0.057. In addition, the results for the “TCF/Wnt firefly luciferase reporter signal” value in experiment [4] and in experiment [5] were 1.07 ± 0.014 and 1.08 ± 0.071, respectively.

On to `C[C@@H]1CC(=O)c2c(ccc3c2C(=O)c2cccc(O)c2C3=O)C1` [Ochromycinone (Isoform C, Compound ID 7613)], for which the figures for the cell viability in experiment [1], in experiment [2] and in experiment [3] were 1.02 ± 0.091, 1.08 ± 0.099 and 1.1 ± 0.064, respectively. Moreover, the “TCF/Wnt firefly luciferase reporter signal” value in experiment [4] stood at 1.09 ± 0.13; in experiment [5] it was 1.04 ± 0.11.

`CC(C)c1cccc(=O)c(O)c1`: the cell viability in experiment [1] came out at 1.11 ± 0.13; in experiment [2], 1.07 ± 0.042; in experiment [3], 1.1 ± 0.021. For the same compound, the “TCF/Wnt firefly luciferase reporter signal” value in experiment [4] is 1.03 ± 0.073; in experiment [5] it was 0.985 ± 0.064.

With `C=C(C)[C@@H]1CC[C@]2(C(=O)O)CC[C@]3(C)[C@H](C[C@H]4OC(=O)C[C@@H](O)[C@]5(C)[C@@H]4[C@@]3(C)CC[C@H]5C(=C)C)[C@@H]12` [Chiisanogenin (12)], the cell viability is 0.9945 ± 0.00071 in experiment [1], 1.02 ± 0.12 in experiment [2] and 0.968 ± 0.023 in experiment [3]. For the same compound, the “TCF/Wnt firefly luciferase reporter signal” value in experiment [4] was determined as 1.11 ± 0.028; in experiment [5], 1.12 ± 0.028.

With `CC(C)CCCCCCCCC1CC(=O)NC(CCC(=O)O)C(=O)NC(CC(C)C)C(=O)NC(CC(C)C)C(=O)NC(C(C)C)C(=O)NC(CC(=O)O)C(=O)NC(CC(C)C)C(=O)NC(CC(C)C)C(=O)O1` (stereo not given) [Surfactin B1], the figures for the cell viability in experiment [1], in experiment [2] and in experiment [3] were 0.959 ± 0.072, 0.925 ± 0.018 and 0.962 ± 0.038, respectively. The “TCF/Wnt firefly luciferase reporter signal” value in experiment [4] came to 0.92 ± 0.21; in experiment [5], 1.01 ± 0.015.

In the case of `N#Cc1ccc2c(c1)N(CCCN1CCC(O)CC1)c1ccccc1S2`, the cell viability is 0.991 ± 0.07 in experiment [1], 0.931 ± 0.053 in experiment [2] and 1.01 ± 0.069 in experiment [3]. Besides, the “TCF/Wnt firefly luciferase reporter signal” value in experiment [4] is 0.981 ± 0.056; in experiment [5], 1.05 ± 0.071.

Turning to `O=C1c2ccccc2C(=O)C1c1ccccc1`, the results for the cell viability in experiment [1], in experiment [2] and in experiment [3] were 1.02, 1.02 ± 0.048 and 1.02, respectively. Further, the “TCF/Wnt firefly luciferase reporter signal” value in experiment [4] was 1.12 ± 0.014; in experiment [5] it was 1.15 ± 0.071.

`COc1cc(N)c(Cl)cc1C(=O)NC1CCN(Cc2ccccc2)CC1`: the cell viability was 0.971 ± 0.026 in experiment [1], 0.883 ± 0.041 in experiment [2] and 0.975 ± 0.0071 in experiment [3]. The results for the “TCF/Wnt firefly luciferase reporter signal” value in experiment [4] and in experiment [5] were 0.8815 ± 0.0021 and 0.998 ± 0.017, respectively.

With `CC(=O)CC(c1ccccc1)c1c(O)c2ccccc2oc1=O` (stereo not given), the cell viability in experiment [1] is 1.02 ± 0.056; in experiment [2], 1.14 ± 0.078; in experiment [3] it was 0.989 ± 0.073. Also, the “TCF/Wnt firefly luciferase reporter signal” value in experiment [4] is 0.935 ± 0.062; in experiment [5] it was 1.12 ± 0.028.

`Cc1noc(NS(=O)(=O)c2ccc(N)cc2)c1C`: the cell viability in experiment [1] worked out at 0.904 ± 0.0057; in experiment [2], 1.04 ± 0.13; in experiment [3], 0.915 ± 0.044. The “TCF/Wnt firefly luciferase reporter signal” value in experiment [4] was 1.02 ± 0.076; in experiment [5], 0.984 ± 0.079.

`CN[C@@H]1[C@@H](O)[C@@H](O[C@@H]2[C@@H](O)[C@H](O[C@H]3OC(CN)=CC[C@H]3N)[C@@H](N)C[C@H]2N)OC[C@]1(C)O`: the cell viability in experiment [1] worked out at 1.04; in experiment [2], 0.9635 ± 0.0092; in experiment [3], 1.07 ± 0.042. Moreover, the “TCF/Wnt firefly luciferase reporter signal” value in experiment [4] is 0.933 ± 0.17; in experiment [5], 0.97 ± 0.085.

In the case of `O=C(c1c[nH]c2ccccc12)C(O)CO` (stereo not given) [1-(3-Indolyl)-2,3-dihydroxypropan-1-one], the cell viability in experiment [1] is 0.989 ± 0.072; in experiment [2], 1.02 ± 0.06; in experiment [3], 0.966 ± 0.046. Further, the “TCF/Wnt firefly luciferase reporter signal” value in experiment [4] is 1.12 ± 0.028; in experiment [5] it was 1 ± 0.079.

For the compound `CC1(C)O[C@@H]2C[C@H]3[C@@H]4C[C@H](F)C5=CC(=O)CC[C@]5(C)[C@H]4[C@@H](O)C[C@]3(C)[C@]2(C(=O)CO)O1`, the cell viability in experiment [1] was 1.01 ± 0.025; in experiment [2], 1.025 ± 0.0071; in experiment [3], 1.02 ± 0.047. In addition, the “TCF/Wnt firefly luciferase reporter signal” value in experiment [4] stood at 0.949 ± 0.087; in experiment [5], 1.04 ± 0.073.

As for `C[C@@H]1C[C@H]2[C@@H]3CCC4=CC(=O)C=C[C@]4(C)[C@@]3(F)[C@@H](O)C[C@]2(C)[C@@]1(O)C(=O)CO`, the cell viability in experiment [1] came out at 1.06 ± 0.071; in experiment [2], 1.05 ± 0.057; in experiment [3] it was 0.977 ± 0.016. Also, the “TCF/Wnt firefly luciferase reporter signal” value is 1.04 ± 0.082 in experiment [4] and 1.05 ± 0.035 in experiment [5].

For `CN(C)[C@@H]1C(O)=C(C(N)=O)C(=O)[C@@]2(O)C(O)=C3C(=O)c4c(O)ccc(Cl)c4[C@@](C)(O)[C@H]3C[C@@H]12`, the cell viability in experiment [1] came out at 1.05 ± 0.028; in experiment [2], 1.1 ± 0.085; in experiment [3], 1.02 ± 0.014. The figures for the “TCF/Wnt firefly luciferase reporter signal” value in experiment [4] and in experiment [5] were 1.11 ± 0.13 and 0.99 ± 0.0042, respectively.
